In the library only some 5.6% were active in any assay of this set; here they are far more common.
Six1-Eya2 blk = qHTS Assay for Inhibitors of the Six1/Eya2 Interaction. activity change, % (test concentration not listed). hit rate 0.56% among 360,000. AlphaScreen GST-Six1/His-Eya2 binding, biochemical; active compounds read low; in the data active = activity change below about -65%; inconclusive = mostly about -30% to -63%
Target sequence (O00167 whole entry, looked up): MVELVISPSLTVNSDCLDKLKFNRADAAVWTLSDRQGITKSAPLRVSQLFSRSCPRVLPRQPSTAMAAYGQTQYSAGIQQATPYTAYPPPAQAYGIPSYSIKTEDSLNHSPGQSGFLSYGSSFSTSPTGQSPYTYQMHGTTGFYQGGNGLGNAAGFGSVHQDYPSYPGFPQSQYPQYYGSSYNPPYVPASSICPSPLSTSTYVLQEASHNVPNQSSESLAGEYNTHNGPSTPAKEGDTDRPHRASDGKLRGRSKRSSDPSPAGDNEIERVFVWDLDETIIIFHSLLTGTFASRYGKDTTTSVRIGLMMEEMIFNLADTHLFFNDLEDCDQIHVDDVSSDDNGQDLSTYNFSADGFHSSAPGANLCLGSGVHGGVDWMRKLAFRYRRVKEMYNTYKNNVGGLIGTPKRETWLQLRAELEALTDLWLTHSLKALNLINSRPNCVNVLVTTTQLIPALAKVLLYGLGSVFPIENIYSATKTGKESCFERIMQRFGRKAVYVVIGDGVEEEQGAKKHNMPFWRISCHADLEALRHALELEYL
Target sequence (Q15475 whole entry, looked up): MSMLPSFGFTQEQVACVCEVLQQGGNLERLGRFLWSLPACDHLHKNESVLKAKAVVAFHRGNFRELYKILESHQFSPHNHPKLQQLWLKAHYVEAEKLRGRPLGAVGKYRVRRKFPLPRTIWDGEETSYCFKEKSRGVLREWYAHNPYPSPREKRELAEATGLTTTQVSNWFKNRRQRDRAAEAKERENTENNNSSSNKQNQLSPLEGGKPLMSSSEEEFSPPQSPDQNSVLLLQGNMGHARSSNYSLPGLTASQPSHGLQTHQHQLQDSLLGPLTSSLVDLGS
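AlphaScreen with GST-Six1 and His-Eya2 (5X mix: 250 nM and 500 nM), glutathione donor and nickel acceptor beads; buffer 50 mM Tris pH 8.0, 300 mM NaCl, 1 mM TCEP; 1 h at 37 C in the dark.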
PKM2 act = qHTS Assay for Activators of Human Muscle isoform 2 Pyruvate Kinase; Pyruvate kinase PKM (Homo sapiens), P14618; purified PKM2, Kinase-Glo ATP luminescence, activation; response scale: 0% is enzyme alone, no compound; Potency, µM (top dose mostly 57.5 µM), without a hit: at the top dose activation, most hits filed as activators; hit rate 0.34% among 260,000; note: potency is the fitted concentration of half-maximal effect; nearly all actives have a fitted effect of over 55% in size
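Kinase-Glo luminescence reports ATP generated from ADP (0.1 mM) and PEP (0.5 mM) by purified hPK-M2 after 1 h at room temperature, pH 7.2 imidazole buffer; intermediate enzyme activity allows detecting inhibitors and activators.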
RORg inh = qHTS for inhibitors of ROR gamma transcriptional activity; Nuclear receptor ROR-gamma (Mus musculus), P51450; Drosophila S2 Gal4-RORgamma UAS-luciferase reporter, 20 h; Potency, µM (top dose mostly 53.6 µM), for the others: top-dose activity change, negative = inhibition, actives largely listed as inhibitors; hit rate 5.4% among 310,000; AID 2551, 2010; note: potency is the fitted concentration of half-maximal effect; nearly all actives have a fitted effect of over 60% in size
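A Gal4/UAS one-hybrid system in insect cells: metallothionein-promoter Gal4–ROR gamma fusion plus Photinus luciferase reporter. Copper sulfate 700 uM final, 20 hr ambient incubation, luminescent detection after 10 min with reagent.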
CtBP-E1A blk = qHTS Assay for Inhibitors of the CtBP/E1A Interaction | CtBP / adenovirus E1A interaction (AlphaScreen) | AlphaScreen GST-E1A/His-CtBP binding, 1536-well; active compounds read low | activity change, % (test concentration not listed) | hit rate 0.49% among 340,000 | AID 651724, 2012; in the data active = activity change below about -65%; inconclusive = mostly about -30% to -63%
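Steps: dispense buffer (Tris pH 8.0, NaCl 300 mM, TCEP 1 mM, BSA, Tween 20); add 5X protein mix (GST-E1A, His-CtBP, 125 nM each); pin 23 nL compound; 2 h at 37 °C, dark; add 5X beads (50 ug/mL); 1 h; read.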
Gal4-VP16 FLuc = VP16 counterscreen qHTS for inhibitors of ROR gamma transcriptional activity. AID 2546, 2010. hit rate 3.5% among 310,000. Potency, µM (series often up to 53.6 µM), without a hit: at the highest dose activity, negative = inhibition, usual class: inhibitors. Drosophila S2 Gal4-VP16 UAS-luciferase, luminescence, 20 h;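 note: Gal4-VP16 expression switched on by copper sulfate through the metallothionein promoter; potency is the fitted concentration of half-maximal effect; nearly all actives have a fitted effect of over 50% in size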
Active calls of the source: *; ? = inconclusive; · = no result given; [ ] = dose if it differs, or a comment. Unless noted, calls come from the whole dose curve; as a rule, active = well fitted curve in the direction sought with a large enough effect; inconclusive = small, poorly fitted or top-dose-only effect, or another doubt; inactive = no such curve, though single readings can be large; an effect the other way counts as inactive or inconclusive. % is set by controls: 0 for no effect and ±100 for the full control effect.

SMILES | Six1-Eya2 blk | PKM2 act | RORg inh | CtBP-E1A blk | Gal4-VP16 FLuc
COc1ccc(N2C(=O)C(Cl)=C(Oc3cccc(OC)c3)C2=O)cc1 | -21.6 | 13.0% | 11.2µM* | 1.1 | ?
CCN(CC)C(=S)S | · | · | ? | · | 3.55µM*
COc1ccccc1COC(=O)Nc1c(C)nn(C)c1Cl | -2.7 | -7.1% | 37.0% | -1.7 | -1.2%
C=CCn1c(O)c(N=NC(=S)Nc2ccc(OC)c(Cl)c2)c2ccccc21 | ? | -5.4% | 2.82µM* | 1.5 | 3.98µM*
COc1cc(/C=C2/SC(=O)NC2=O)ccc1OCc1ccccc1 | -13.7 | -5.4% | ? | ? | ?
CCSc1nnc(NC(=O)c2cnccn2)s1 | -1.0 | -2.8% | -58.7% | 1.0 | 4.1%
C/C(=N\NC(=O)C(c1ccccc1)c1ccccc1)c1ccccn1 | -12.3 | -3.9% | 0.631µM* | -15.0 | 1.58µM*
C[C@@H](c1ccccc1)N1C(=O)[C@H]2[C@H]3[C@H](O)[C@H](O)C/C(=N/NC(=O)OCc4ccccc4)[C@@H]3CC[C@@H]2C1=O | · | · | -2.5%[10 µM] | · | -2.3%[10 µM]
Cc1cc(C)c(NC(=S)NCCCSC2CCCCC2)c(C)c1 | -19.5 | -7.6% | 2µM* | -15.5 | ?
C=C(C)CNC(=S)N/N=C\c1ccc2c(c1)OCO2 | -1.1 | -1.8% | -5.8% | 2.9 | -0.4%
CC[C@@]1(O)C(=O)OCc2c1cc1n(c2=O)Cc2cc3c([N+](=O)[O-])cccc3nc2-1 | · | · | ? | · | 0.631µM*
CC1CCC(C(C)C)C(OC(=O)Cn2c(-c3ccc(F)cc3)[n+](C)c3ccccc32)C1 (stereo not drawn) | -2.4 | -8.4% | ? | 10.1 | 7.08µM*
CCOc1ccc2c(c1)C(=O)c1cc(OCC(=O)O)ccc1-2 | 15.0 | -2.5% | 17.1% | 1.3 | -18.6%
CCOC(=O)CC1C(=O)NCCN1S(=O)(=O)c1ccc(NC(C)=O)cc1 (stereo not drawn) | 3.2 | 0.3% | -11.9% | 0.0 | -5.0%
Cc1nn(Cc2ccccc2)c(C)c1CNC(=O)[C@H](C)N=C1NS(=O)(=O)c2ccccc21 | -0.5 | · | · | 7.0 | ·
Cc1cc(OCc2n[nH]c(=S)n2-c2ccccc2)ccc1Cl | -2.6 | 0.3% | 2.51µM* | 9.5 | 3.55µM*
C/C(=N\NC(=O)c1ccncc1)c1cccc(NC(=O)c2ccc(C(C)(C)C)cc2)c1 | 2.6 | -7.3% | 4.47µM* | 0.8 | 3.98µM*
COc1cccc(Cc2n[nH]c(=S)n2Cc2ccco2)c1 | -19.7 | -2.4% | 3.55µM* | -0.6 | -25.1%
CC(Oc1cc2oc(=O)c3c(c2cc1Cl)CCC3)C(=O)NCCCn1ccnc1 (stereo not drawn) | 2.3 | · | -3.4% | -14.1 | 5.3%
O=C(COC(=O)c1cccc(C(=O)OCC(=O)NC2CC2)n1)NC1CC1 | 0.0 | -0.9% | -18.5% | 3.2 | 2.9%
O=[N+]([O-])c1cc2c(cc1/C=N/n1c(-c3ccccc3)n[nH]c1=S)OCO2 | -2.8 | 9.6% | 5.62µM* | ? | ?
COc1cc2[nH]c(=S)nc(NC3CCCCCC3)c2cc1OC | -71.3* | -4.3% | ? | -67.1* | 4.7%
O=C(CCN1CCCCC1)NNC(=S)NC(=O)c1ccc(Br)cc1 | ? | -2.1% | 2µM* | 0.0 | 8.91µM*
CC(C)c1ccc(O)c(NC(=S)NC(=O)c2ccc3c(c2)OCO3)c1 | -19.3 | -59.6% | 0.562µM* | -10.3 | 1.41µM*
O=C(CSc1ccccc1)Nc1nc2ccccc2[nH]1 | -15.8 | 2.4% | 12.6µM* | 0.9 | ?
SMILES | Six1-Eya2 blk | PKM2 act | RORg inh | CtBP-E1A blk | Gal4-VP16 FLuc
COc1ccc(C=NNC(=O)c2ccccc2NS(=O)(=O)c2cccs2)cc1O | -22.3 | · | · | -14.7 | ·
Nc1ccc(C(=O)NCCCSc2ccccc2)cc1[N+](=O)[O-] | -15.8 | 1.0% | 150.5% | -0.2 | -15.8%
O=C(N/N=C\c1cn[nH]c1-c1ccc(Cl)cc1)c1cccs1 | 4.3 | -0.7% | ? | 0.2 | ?
Cc1onc(-c2c(Cl)cccc2Cl)c1C(N)=O | 4.0 | -9.8% | -7.3%[0.365 µM] | 9.2 | ·
CC(C)c1ccc(NC(=S)NNC(=O)c2cccnc2)cc1 | -2.5 | -28.4% | ? | -1.8 | ?
CC(=O)OCC1OC(n2c(-c3ccc(Cl)cc3)ccc(C#N)c2=S)C(OC(C)=O)C(OC(C)=O)C1OC(C)=O (stereo not drawn) | -13.1 | · | · | 1.5 | ·
CCCOc1cccc(-c2cc(-c3n[nH]c(=S)n3CC)c3ccccc3n2)c1 | -12.8 | -2.6% | 1.26µM* | -12.8 | -20.1%
COC(=O)c1ccc(C(c2c(N)n(Cc3ccccc3)c(=O)n(C)c2=O)N2CCOCC2)cc1 (stereo not drawn) | -0.8 | 12.6µM* | ? | 14.3 | 5.7%
COc1ccc(NC(=O)c2nc(S(=O)(=O)Cc3cccc(C)c3)ncc2Cl)c(OC)c1 | 2.4 | · | ? | · | 7.94µM*
N#CCC(=O)Nc1ccc(C(=O)N2CCN(c3ccccn3)CC2)cc1 | -6.2 | 1.1% | 8.4% | 3.1 | -11.9%
CCOc1cccc(-c2c(C(=O)N/N=C/c3ccoc3)nnn2-c2nonc2N)c1 | -1.7 | · | 10µM* | -2.4 | ?
COc1ccc(N(CC(=O)NC2CCCCC2C)S(=O)(=O)c2c(C)nn(C)c2C)cc1 (stereo not drawn) | 0.0 | 1.4% | -27.8% | 4.9 | 4.2%
Cn1c(-c2ccc3c(c2)OCO3)cnc1NC(=O)CCC(=O)NCCc1ccccc1 | -5.6 | -7.9% | 3.16µM* | -5.0 | 5.62µM*
COc1ccc(CCNC(=O)CCCN2C(=O)C(c3ccccc3)Oc3cccnc32)cc1OC (stereo not drawn) | -13.2 | · | 8.6% | -14.0 | -3.0%
O=C(/C=C/c1ccccc1)OCC(=O)c1c[nH]c2ccccc12 | -7.2 | · | · | -19.4 | ·
COc1ccc(/C=C2\CCC(C3CCCC3)C2=O)cc1 (stereo not drawn) | 17.7 | · | 30.0% | 1.0 | 0.7%
CCOC(=O)c1c(C)[nH]c(C(=O)N/N=C/c2cc([N+](=O)[O-])ccc2O)c1C | ? | -6.1% | 2.24µM* | ? | ?
CN(CC(=O)Nc1ccc(F)c(F)c1F)C(=O)c1ccc(=O)[nH]c1 | 5.1 | -23.2% | -5.3% | 9.7 | -6.4%
CCOc1cccc(/C=N/Nc2nc(N3CCCC3)nc(N3CCCC3)n2)c1O | 1.5 | 12.3% | ? | · | -4.5%
COc1cc(C)c(CC/C(C)=C/C=C/C(C)=O)c(C)c1C | · | · | 13.5% | · | -13.1%
N/C(=N\NC(=O)Nc1ccc(Cl)cc1)c1ccccn1 | ? | -6.9% | 9.0% | -76.4* | 8.9%
COC(=O)N/N=C/c1cn(CCOc2ccc(OC)cc2)c2ccccc12 | -11.0 | · | 35.0% | -8.8 | 6.5%
Cc1ccc(/C=N/Nc2ncc(Cl)cc2Cl)s1 | -8.4 | -1.4% | 4.47µM* | 3.2 | 7.08µM*
C=CCNc1nc(SC)nc2ccsc12 | -1.8 | 2.5% | -22.1% | 1.2 | 4.0%[0.365 µM]
Cc1ccc(S(=O)(=O)N2CCN(C(=O)CSc3ccc(Cl)cc3)CC2)cc1 | -3.7 | 14.1µM* | 20.7% | 5.7 | -12.7%
SMILES | Six1-Eya2 blk | PKM2 act | RORg inh | CtBP-E1A blk | Gal4-VP16 FLuc
O=C(CSc1nc2ccccc2s1)NNC(=S)Nc1ccc(Br)cc1 | -18.0 | 3.2% | 0.891µM* | -11.2 | ?
N#Cc1c(NC(=S)NC(=O)c2ccccc2)sc2c1CCCC2 | -9.4 | -3.1% | 6.31µM* | -4.9 | 10µM*
COc1cc(N=c2oc3c(C)ncc(CO)c3cc2C(N)=O)cc(OC)c1OC | -79.2* | 0.3% | 14.4% | -0.3 | 3.1%[10 µM]
COC(=O)c1ccc(/C=N/NC(=O)CC(=O)NC(C)C)cc1 | 3.6 | -10.8% | 3.4% | 7.1 | -0.9%
Cc1ccccc1NC(=O)/C(C#N)=C/c1ccc(-c2ccc(Cl)c(C(=O)O)c2)o1 | -15.1 | 4.5% | -32.9% | -13.4 | 17.8µM*
N#Cc1cc2c([nH]c1=S)CCCC2 | 2.1 | -21.0% | -13.3% | 2.4 | -2.7%
